Activity calls are given as the source filed them.

In assay [1] the test system is Plasmodium falciparum Sir2 (PF13_0152, Sir2A). Briefly: Plasmodium falciparum Sir2A binding compounds – biochemical, small-molecule microarray, 635 nm fluorescence, primary screen (AID 1098).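 Further: score merges spot fluorescence intensity with its signal-to-noise ratio.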 The note with it: fluorescence 635 nm, higher = more signal.
Assay [2] in a line: probe aDKK1 binding to arrayed compounds – biochemical, biotinylated probe, 635/667 nm fluorescence, primary screen (AID 1099).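 Further: score merges 667nm spot fluorescence with signal to noise across triplicate slides.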 To be noted: small-molecule microarray, higher = more signal.
Assay [3] is described as follows: probe aCHRDL2 binding to arrayed compounds – biochemical, biotinylated probe, 635/667 nm fluorescence, primary screen (AID 1100). To be noted: small-molecule microarray, higher = more signal.
The nature of assay [4]: change in splice reporter luminescence, either direction, cell-based, HEK293, spliceosome inhibition project, primary screen (AID 1101).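 Further: HEK293 cells carrying a splicing-competent luciferase reporter gene; test concentration not given here.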 To be noted: HEK293 splicing luciferase reporter, 24 h, higher = more signal, called active from +8 up or from −8 down.
In assay [5] the target is Fibroblast growth factor 10 (Homo sapiens) (UniProt O15520). Briefly: compounds binding fibroblast growth factor 10 – biochemical, small-molecule microarray, 635 nm fluorescence, primary screen (AID 1102). To be noted: FGF10 binding, fluorescence 635 nm, higher = more signal.
Assay [6] deals with glycogen synthase kinase-3 (GSK3A per assay name; protocol says GSK3B). Description: compounds binding glycogen synthase kinase-3 – biochemical, small-molecule microarray, 635 nm fluorescence, GSK3A, primary screen (AID 1103). Further: the record names both GSK3A and GSK3B. The note with it: fluorescence 635 nm, higher = more signal.
The target in assay [7] is Epidermal growth factor receptor (Homo sapiens) (UniProt P00533). Description: compounds binding epidermal growth factor receptor – biochemical, small-molecule microarray, 635 nm fluorescence, primary screen (AID 1104).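 Further: score merges 667 nm emission intensity with spot signal to noise over triplicate slides.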 The note with it: EGFR binding, higher = more signal.
The target in assay [8] is Follistatin-related protein 3 (Homo sapiens) (UniProt O95633). Description: compounds binding follistatin-related protein 3 – biochemical, small-molecule microarray, 635 nm fluorescence, primary screen (AID 1105).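 Further: score merges emission near 667 nm and signal to noise per printed spot across three slides.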 To be noted: FSTL3 binding, higher = more signal.
Assay [9] has as its target Dickkopf-related protein 1 (Homo sapiens) (UniProt O94907). Briefly: small molecules binding DKK1 protein – biochemical, small-molecule microarray, 635 nm fluorescence scan, primary screen (AID 1106).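 Further: score merges emission near 667 nm with signal to noise over three replicate slides.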 The note with it: higher = more signal.
In assay [10] the test system is Inhibin beta A chain (activin A). Description: small molecules binding activin A – biochemical, small-molecule microarray, 635 nm fluorescence scan, primary screen (AID 1107).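 Further: mouse activin A protein probed at 4.33 µg/mL on printed slides; score merges bound-protein fluorescence near 667 nm with spot signal-to-noise.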 The note with it: INHBA, higher = more signal.
Assay [11] relates to Human papillomavirus type 1a protein E7 (residues 44-93). Description: small molecules binding HPV E7 44-93 – biochemical, small-molecule microarray, residues 44-93, 635 nm fluorescence, primary screen (AID 1108).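 Further: E7 fragment applied at 1 µg/mL in TBST for 1 h at 4 C; score combines spot fluorescence with its signal to noise ratio.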 The note with it: fluorescence 635 nm, higher = more signal.
Assay [12] can be described thus: hepatitis C replication reporter changes, two-sided – Huh7 cells, luciferase reporter, HCV replication inhibitor project, primary screen (AID 1109).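 Further: huh7 hepatoma cells harbouring a luciferase neomycin HCV replicon reporter; luciferase luminescence as measure of HCV replicon replication; test concentration not given here.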 The note with it: Huh7 HCV replicon luciferase reporter, 48 h; higher = more signal.
In assay [13] the target is Left-right determination factor 2 (Homo sapiens) (UniProt O00292). Briefly: small molecules binding LEFTY2 protein – biochemical, small-molecule microarray, 635 nm fluorescence scan, primary screen (AID 1110). The note with it: higher = more signal.
For assay [14], the target named is Calmodulin-1 (Homo sapiens) (UniProt P0DP23). Description: small molecules binding calmodulin-1 with EGTA – biochemical, small-molecule microarray, Cy5-labelled CALM1, profiling panel (AID 1111).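 Further: labelled calmodulin applied in Tris saline Tween buffer holding calcium plus EGTA and DTT.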 The note with it: Cy5-CALM1 binding fluorescence, higher = more signal.
For assay [15] the target is unchanged. Description: small molecules binding Ca-loaded calmodulin-1 – biochemical, small-molecule microarray, Cy5-labelled CALM1, plus calcium, artefact control for SMM control-protein annotation, profiling panel (AID 1112).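 Further: score merges spot fluorescence with signal to noise from triplicate slides.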 To be noted: Cy5-CALM1 binding fluorescence, higher = more signal.
Assay [16] can be described thus: probe aWnt5a binding to arrayed compounds – biochemical, biotinylated probe, 635/667 nm fluorescence, primary screen (AID 1113).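 Further: score merges 667 nm fluorescence intensity with signal-to-noise per printed feature.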 To be noted: small-molecule microarray, higher = more signal.
Assay [17] can be described thus: probe aShh binding to arrayed compounds – biochemical, biotinylated probe, 635/667 nm fluorescence, primary screen (AID 1114).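 Further: probe is biotin-labelled aShh protein from a stem cell growth factor screen; measures binding of labelled protein to compounds printed on the slide; score merges feature fluorescence at 667 nm with signal-to-noise.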 The note with it: small-molecule microarray, higher = more signal.
Assay [18] is described as follows: probe aNog binding to arrayed compounds – biochemical, biotinylated probe, 635/667 nm fluorescence, primary screen (AID 1115).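 Further: probe is biotinylated aNog protein used at 0.15 µg/mL for 1 h at 4 C; z-score combines 667 nm fluorescence of each spot with its signal to noise.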 To be noted: small-molecule microarray, higher = more signal.
The target of assay [19] is Torsin-1A-interacting protein 1 (Homo sapiens) (UniProt Q5JTV8). Description: compound microarray binding of lysate hLAP1 – cell lysate, small-molecule microarray, COS7 lysate, 635/667 nm fluorescence, primary screen (AID 1116). To be noted: 635 nm fluorescence, higher = more signal.
Assay [20] deals with Alpha-bungarotoxin (Bungarus multicinctus) (UniProt P60615). Briefly: compounds binding labelled alpha-BTX control protein – biochemical, small-molecule microarray, Alexa647 label, 635/667 nm fluorescence, artefact control for SMM control protein annotation, profiling panel (AID 1117). The note with it: alpha-BTX-A647 binding fluorescence, higher = more signal.
Alpha-bungarotoxin (Bungarus multicinctus), sequence (P60615 whole entry, looked up): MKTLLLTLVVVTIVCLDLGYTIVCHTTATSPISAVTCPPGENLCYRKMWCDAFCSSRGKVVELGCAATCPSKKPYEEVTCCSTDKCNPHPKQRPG

Epidermal growth factor receptor (Homo sapiens), sequence (P00533 whole entry, looked up): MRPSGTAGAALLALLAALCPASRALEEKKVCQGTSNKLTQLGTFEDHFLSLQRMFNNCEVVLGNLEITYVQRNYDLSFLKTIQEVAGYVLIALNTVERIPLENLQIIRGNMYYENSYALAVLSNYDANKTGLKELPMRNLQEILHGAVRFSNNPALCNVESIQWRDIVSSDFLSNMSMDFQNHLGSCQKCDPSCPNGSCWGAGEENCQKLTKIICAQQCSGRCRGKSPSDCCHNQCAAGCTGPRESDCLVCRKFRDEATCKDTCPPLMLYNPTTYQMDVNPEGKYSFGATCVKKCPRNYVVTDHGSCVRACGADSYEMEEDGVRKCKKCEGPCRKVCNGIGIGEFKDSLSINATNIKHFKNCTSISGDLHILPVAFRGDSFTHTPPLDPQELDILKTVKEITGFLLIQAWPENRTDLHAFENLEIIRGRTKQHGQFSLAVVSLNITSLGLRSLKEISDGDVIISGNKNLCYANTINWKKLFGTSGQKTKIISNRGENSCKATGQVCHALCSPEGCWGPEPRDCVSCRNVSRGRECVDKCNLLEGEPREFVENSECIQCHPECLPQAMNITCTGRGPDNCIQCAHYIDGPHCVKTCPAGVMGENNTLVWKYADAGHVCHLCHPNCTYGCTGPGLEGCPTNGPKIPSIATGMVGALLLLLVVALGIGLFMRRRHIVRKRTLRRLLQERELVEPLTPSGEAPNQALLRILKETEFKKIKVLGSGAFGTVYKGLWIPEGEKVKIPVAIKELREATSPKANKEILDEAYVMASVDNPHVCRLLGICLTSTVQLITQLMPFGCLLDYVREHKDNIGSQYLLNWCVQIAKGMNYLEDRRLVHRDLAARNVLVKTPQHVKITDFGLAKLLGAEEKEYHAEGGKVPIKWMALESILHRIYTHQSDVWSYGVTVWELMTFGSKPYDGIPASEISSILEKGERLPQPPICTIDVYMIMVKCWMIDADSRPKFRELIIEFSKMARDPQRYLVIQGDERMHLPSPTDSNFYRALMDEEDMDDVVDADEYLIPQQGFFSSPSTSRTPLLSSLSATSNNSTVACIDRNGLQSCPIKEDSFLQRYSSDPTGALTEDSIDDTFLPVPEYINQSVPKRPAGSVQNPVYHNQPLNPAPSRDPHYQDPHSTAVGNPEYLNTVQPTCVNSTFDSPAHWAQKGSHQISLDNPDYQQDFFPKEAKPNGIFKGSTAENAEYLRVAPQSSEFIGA
Torsin-1A-interacting protein 1 (Homo sapiens), sequence (Q5JTV8 whole entry, looked up): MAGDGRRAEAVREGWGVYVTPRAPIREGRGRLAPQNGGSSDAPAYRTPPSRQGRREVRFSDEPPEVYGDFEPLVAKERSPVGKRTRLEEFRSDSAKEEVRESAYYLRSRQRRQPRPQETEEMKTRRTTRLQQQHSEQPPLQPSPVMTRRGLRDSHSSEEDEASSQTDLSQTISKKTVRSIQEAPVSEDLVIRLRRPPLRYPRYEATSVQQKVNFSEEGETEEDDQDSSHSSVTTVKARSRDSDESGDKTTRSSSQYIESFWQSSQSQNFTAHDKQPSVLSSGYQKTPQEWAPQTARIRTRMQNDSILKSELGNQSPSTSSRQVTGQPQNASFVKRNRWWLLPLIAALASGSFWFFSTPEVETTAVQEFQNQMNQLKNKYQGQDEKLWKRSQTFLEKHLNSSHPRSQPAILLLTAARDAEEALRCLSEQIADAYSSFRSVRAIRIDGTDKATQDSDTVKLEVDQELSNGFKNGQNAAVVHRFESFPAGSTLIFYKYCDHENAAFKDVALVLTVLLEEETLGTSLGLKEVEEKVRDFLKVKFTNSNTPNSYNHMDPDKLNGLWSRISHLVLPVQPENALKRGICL
Fibroblast growth factor 10 (Homo sapiens), sequence (O15520 whole entry, looked up): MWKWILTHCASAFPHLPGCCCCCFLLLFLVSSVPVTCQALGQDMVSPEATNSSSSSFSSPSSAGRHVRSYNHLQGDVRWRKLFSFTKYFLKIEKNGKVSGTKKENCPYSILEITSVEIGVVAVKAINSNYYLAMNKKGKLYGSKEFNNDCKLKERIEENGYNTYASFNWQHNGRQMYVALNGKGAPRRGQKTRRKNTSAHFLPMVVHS
Left-right determination factor 2 (Homo sapiens), sequence (O00292 whole entry, looked up): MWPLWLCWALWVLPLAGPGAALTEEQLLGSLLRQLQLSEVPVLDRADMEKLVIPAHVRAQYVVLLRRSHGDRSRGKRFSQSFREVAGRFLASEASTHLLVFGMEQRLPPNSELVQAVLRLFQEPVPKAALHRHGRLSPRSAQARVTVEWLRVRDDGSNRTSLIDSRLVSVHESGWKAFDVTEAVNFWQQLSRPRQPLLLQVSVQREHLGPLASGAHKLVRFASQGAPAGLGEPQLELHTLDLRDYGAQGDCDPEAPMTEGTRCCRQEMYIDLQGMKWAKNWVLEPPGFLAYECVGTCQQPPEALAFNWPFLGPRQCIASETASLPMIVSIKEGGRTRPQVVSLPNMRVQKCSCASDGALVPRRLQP
Follistatin-related protein 3 (Homo sapiens), sequence (O95633 whole entry, looked up): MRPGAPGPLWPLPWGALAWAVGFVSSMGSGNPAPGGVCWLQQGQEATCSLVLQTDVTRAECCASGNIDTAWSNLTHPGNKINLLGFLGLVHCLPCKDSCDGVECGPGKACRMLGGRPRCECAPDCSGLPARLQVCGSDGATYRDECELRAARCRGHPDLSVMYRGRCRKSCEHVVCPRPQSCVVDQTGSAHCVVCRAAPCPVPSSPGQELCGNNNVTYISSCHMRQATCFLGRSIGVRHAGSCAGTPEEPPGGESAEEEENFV
Dickkopf-related protein 1 (Homo sapiens), sequence (O94907 whole entry, looked up): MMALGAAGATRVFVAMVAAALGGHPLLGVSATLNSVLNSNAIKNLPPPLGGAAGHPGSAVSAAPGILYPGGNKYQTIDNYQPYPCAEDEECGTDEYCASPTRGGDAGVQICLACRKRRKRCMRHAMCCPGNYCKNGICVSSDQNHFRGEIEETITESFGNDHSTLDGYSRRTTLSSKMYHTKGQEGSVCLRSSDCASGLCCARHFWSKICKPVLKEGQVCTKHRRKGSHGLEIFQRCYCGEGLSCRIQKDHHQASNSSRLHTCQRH

As to `CCCCC=C[C@@H](NC(=O)c1ccc(C(=O)OC)cc1)c1ccccc1`, the composite z-score was 0.741 in assay [1]; -0.095 in assay [2]; 0.613 in assay [3]; 0.335 in assay [5]; 0.804 in assay [6]; 0.239 in [7]. The composite z-score came out at 0.279 in assay [8]; 0.393 in assay [9]; 0.629 in assay [10]; 1.1 in assay [11]; 0.107 in assay [13]; 0.168 in assay [14]. Besides, the composite z-score in assay [15] was -0.128; in assay [16] it was -0.15; in [17] it was 0.0711; in [18] it was 0.122; in [19], 0.0279; in assay [20], 0.926. Also, the z-score was -3.67 (inactive) in [4] and -1.36 in assay [12].

Consider `O=C(OCCF)C1=CCC(c2cccc(Cl)c2)O1` (stereo not given), for which the composite z-score in [1] is -0.229; in assay [2] it was -0.0052; in assay [3], -0.325; in assay [5], 0.0899; in [6] it was 0.644; in assay [7], 0.119. Also, the composite z-score is 0.151 in [8]; -0.183 in assay [9]; 0.44 in assay [10]; 0.628 in [11]; 0.15 in assay [13]; 0.0307 in assay [14]. Moreover, the composite z-score in assay [15] was 0.164; in assay [16], -0.169; in [17], -0.0769; in assay [18], -0.0784; in assay [19] it was 1.53; in assay [20], 0.775. The values for the z-score in assay [4] and in assay [12] were -0.824 (inactive) and -0.0162, respectively.

Take `COCCOC(=O)N1C(=O)[C@@]2(c3cc(C#CCNC(N)=O)ccc31)[C@H](C(=O)N1CCN(c3ncccn3)CC1)[C@H]1C(=O)O[C@H](c3ccccc3)[C@H](c3ccccc3)N1[C@@H]2c1ccccc1OCCO`: the composite z-score was found to be 1.2 in assay [1]; 0.265 in [2]; 0.714 in [3]; 1.13 in assay [5]; 0.0685 in [6]; 0.736 in assay [7]. The composite z-score in assay [8] was found to be 1.24; in assay [9], 1.7; in assay [10] it was 1.02; in assay [11] it was 1.38; in [13], 0.877; in assay [14], 0.97. Besides, the composite z-score is 0.264 in assay [15]; 0.0375 in [16]; 0.175 in assay [17]; -0.319 in assay [18]; 0.82 in [19]; 0.904 in assay [20]. For the same compound, the z-score was -0.619 (inactive) in assay [4] and -1.05 in assay [12].

Consider `CC(C)c1ccc(NN2C(C(O)c3c(F)cccc3Cl)C=CC3C(=O)N(c4ccccc4)C(=O)C32)cc1` (stereo not given), for which the composite z-score in [1] turned out to be 0.683; in assay [2] it was 1.24; in assay [3], 1.13; in [5], 0.62; in assay [6], 0.852; in assay [7], 0.389. In addition, the composite z-score in [8] is 0.766; in assay [9], -0.247; in assay [10], 0.945; in assay [11], 1.23; in assay [13], 0.0094; in assay [14] it was 1.88. The composite z-score came out at 0.98 in assay [15]; 0.136 in assay [16]; 1.38 in [17]; 1.94 in assay [18]; 0.47 in assay [19]; 1.81 in assay [20]. Also, the z-score is -1.11 (inactive) in assay [4] and -0.242 in assay [12].

For the compound `COCCOC(=O)N1C(=O)[C@@]2(c3cc(C#CCCO)ccc31)[C@H](c1ccccc1OCCO)N1[C@H](c3ccccc3)[C@H](c3ccccc3)OC(=O)[C@H]1[C@@H]2C(=O)N1CCN(c2ncccn2)CC1`, the composite z-score in assay [1] was determined as 0.55; in assay [2], 0.75; in [3], 0.537; in [5], 0.74; in assay [6] it was 1.22; in assay [7], 0.965. Besides, the composite z-score in assay [8] turned out to be 1.39; in assay [9], 0.682; in [10], 0.617; in [11], 1.43; in assay [13] it was 1.15; in assay [14], 1.33. In addition, the composite z-score in assay [15] turned out to be 0.569; in assay [16], 0.203; in [17], 0.141; in [18], 0.435; in assay [19], 1.16; in assay [20], 0.994. The z-score in [4] is -0.381 (inactive); in assay [12], -1.92.

These data come from PubChem BioAssay.
